# Results as given in the supplement of paper PMC8728848.
# Many of the other results were omitted from the sample, so the strongest signals are more common in it than they were.
# B1: Clec2 (Mus musculus), Q9JL99 (protein)
# chain: MQDEDGYITLNIKPRKQALSSAEPASSWWRVMALVLLISSMGLVVGLVALGIMSVTQQKYLLAEKENLSATLQQLAKKFCQELIRQSEIKTKSTFEHKCSPCATKWRYHGDSCYGFFRRNLTWEESKQYCTEQNATLVKTASQSTLDYIAERITSVRWIGLSRQNSKKDWMWEDSSVLRKNGINLSGNTEENMNCAYLHNGKIHPASCKERHYLICERNAGMTRVDQLL
# Key:
# Assay in all cases: glycan array binding signal (z-score within array); higher = stronger binding
# Conditions in all cases: glycan notation: IUPAC condensed, linker removed
# [1] = molecular target: Fuc(a1-2)Gal(b1-3)GalNAc(b1-3)Gal
# Summary of the method: (§1)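 Glycan array data were curated from 3228 arrays in the Consortium for Functional Glycomics database and kept only where the protein sequence was available. Glycan names were converted to IUPAC-condensed notation, and columns mapping to the same glycan were averaged. The binding signal is a within-array Z-score, averaged across arrays of the same protein sequence at different concentrations or buffers and across linkers. Negative Z-scores can be read as non-binding.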
# [2] = molecular target: Fuc(a1-2)Gal(b1-4)Fuc(a1-3)]GlcNAc(b1-2)Man(a1-3)[Fuc(a1-2)Gal(b1-4)[Fuc(a1-3)]GlcNAc(b1-2)Man(a1-6)]Man(b1-4)GlcNAc(b1-4)GlcNAc
# Summary of the method: as §1
# [3] = molecular target: Fuc(a1-2)[Gal(a1-3)]Gal(b1-4)GlcNAc(b1-3)GalNAc
# Summary of the method: as §1
# [4] = molecular target: Fuc(a1-2)[GalNAc(a1-3)]Gal(b1-3)GalNAc(a1-3)[Fuc(a1-2)]Gal(b1-4)GlcNAc
# Summary of the method: as §1
# [5] = molecular target: Fuc(a1-2)[GalNAc(a1-3)]Gal(b1-4)GlcNAc(b1-3)Gal(b1-4)GlcNAc(b1-3)Gal(b1-4)GlcNAc
# Summary of the method: as §1
# [6] = molecular target: Fuc(a1-3)[Gal(b1-4)]GlcNAc(b1-2)Man
# Summary of the method: as §1
# Gal(a1-3)Gal(b1-3)GlcNAc = molecular target: Gal(a1-3)Gal(b1-3)GlcNAc
# Summary of the method: as §1
# [7] = molecular target: Gal(a1-3)Gal(b1-4)[Fuc(a1-3)]GlcNAc(b1-2)Man(a1-3)[Gal(a1-3)Gal(b1-4)[Fuc(a1-3)]GlcNAc(b1-2)Man(a1-6)]Man(b1-4)GlcNAc(b1-4)GlcNAc
# Summary of the method: as §1
# [8] = molecular target: Gal(b1-3)GalNAc(a1-3)[Fuc(a1-2)]Gal(b1-4)GlcNAc
# Summary of the method: as §1
# [9] = molecular target: Gal(b1-3)GlcNAc(b1-2)Man(a1-3)[Gal(b1-3)GlcNAc(b1-2)Man(a1-6)]Man(b1-4)GlcNAc(b1-4)[Fuc(a1-6)]GlcNAc
# Summary of the method: as §1
# [10] = molecular target: Gal(b1-3)GlcNAc(b1-3)Gal(b1-4)Glc
# Summary of the method: as §1
# [11] = molecular target: Gal(b1-3)GlcNAc(b1-3)Gal(b1-4)GlcNAc(b1-6)[Gal(b1-3)GlcNAc(b1-3)]Gal(b1-4)Glc
# Summary of the method: as §1
# [12] = molecular target: Gal(b1-3)GlcNAc(b1-3)Gal(b1-4)[Fuc(a1-3)]GlcNAc(b1-6)[Gal(b1-3)GlcNAc(b1-3)]Gal(b1-4)Glc
# Summary of the method: as §1
# [13] = molecular target: Gal(b1-3)[Fuc(a1-4)]GlcNAc(b1-2)Man
# Summary of the method: as §1
# [14] = molecular target: Gal(b1-4)GlcNAc(b1-2)Man(a1-3)Man(b1-4)GlcNAc(b1-4)GlcNAc
# Summary of the method: as §1
# [15] = molecular target: Gal(b1-4)GlcNAc(b1-2)Man(a1-3)[GlcNAc(b1-4)][Gal(b1-4)GlcNAc(b1-2)Man(a1-6)]Man(b1-4)GlcNAc(b1-4)GlcNAc
# Summary of the method: as §1
# [16] = molecular target: Gal(b1-4)GlcNAc(b1-3)Gal(b1-4)GlcNAc(b1-3)Gal(b1-4)GlcNAc(b1-3)Gal(b1-4)GlcNAc(b1-2)Man(a1-3)[Gal(b1-4)GlcNAc(b1-3)Gal(b1-4)GlcNAc(b1-3)Gal(b1-4)GlcNAc(b1-3)Gal(b1-4)GlcNAc(b1-2)Man(a1-6)]Man(b1-4)GlcNAc(b1-4)GlcNAc
# Summary of the method: as §1
# Gal3S(b1-4)Glc6S = molecular target: Gal3S(b1-4)Glc6S
# Summary of the method: as §1
# [17] = molecular target: Gal3S(b1-4)[Fuc(a1-3)]Glc6S
# Summary of the method: as §1
# Gal3S6S(b1-4)GlcNAc6S = molecular target: Gal3S6S(b1-4)GlcNAc6S
# Summary of the method: as §1
# Gal6P(b1-4)GlcNAc = molecular target: Gal6P(b1-4)GlcNAc
# Summary of the method: as §1
# Gal6S(b1-3)GlcNAc6S = molecular target: Gal6S(b1-3)GlcNAc6S
# Summary of the method: as §1
# [18] = molecular target: GalNAc(b1-3)Gal(a1-4)Gal(b1-4)GlcNAc
# Summary of the method: as §1
# GalNAc(b1-4)Gal(b1-4)Glc = molecular target: GalNAc(b1-4)Gal(b1-4)Glc
# Summary of the method: as §1
# [19] = molecular target: GlcNAc(a1-4)Gal(b1-4)GalNAc
# Summary of the method: as §1
# [20] = molecular target: GlcNAc(a1-4)Gal(b1-4)GlcNAc(b1-3)Gal(b1-4)GlcNAc
# Summary of the method: as §1
# [21] = molecular target: Man(a1-2)Man(a1-2)Man(a1-6)[Man(a1-3)]Man
# Summary of the method: as §1
# Neu5Ac(a2-3)Gal = molecular target: Neu5Ac(a2-3)Gal
# Summary of the method: as §1
# [22] = molecular target: Neu5Ac(a2-3)Gal(b1-3)GlcNAc(b1-2)Man(a1-3)[Neu5Ac(a2-3)Gal(b1-3)GlcNAc(b1-2)Man(a1-6)]Man(b1-4)GlcNAc(b1-4)GlcNAc
# Summary of the method: as §1
# [23] = molecular target: Neu5Ac(a2-3)Gal(b1-4)GlcNAc(b1-2)[Neu5Ac(a2-3)Gal(b1-4)GlcNAc(b1-4)]Man(a1-3)[GlcNAc(b1-4)][Neu5Ac(a2-3)Gal(b1-4)GlcNAc(b1-2)[Neu5Ac(a2-3)Gal(b1-4)GlcNAc(b1-6)]Man(a1-6)]Man(b1-4)GlcNAc(b1-4)GlcNAc
# Summary of the method: as §1
# [24] = molecular target: Neu5Ac(a2-3)Gal(b1-4)[Fuc(a1-3)]GlcNAc(b1-3)GalNAc
# Summary of the method: as §1
# [25] = molecular target: Neu5Ac(a2-3)Gal6S(b1-4)GlcNAc
# Summary of the method: as §1
# [26] = molecular target: Neu5Ac(a2-3)[GalNAc(b1-4)]Gal(b1-4)Glc
# Summary of the method: as §1
# [27] = molecular target: Neu5Ac(a2-6)Gal(b1-4)GlcNAc(b1-2)Man(a1-3)[GlcNAc(b1-2)Man(a1-6)]Man(b1-4)GlcNAc(b1-4)GlcNAc
# Summary of the method: as §1
# [28] = molecular target: Neu5Ac(a2-6)Gal(b1-4)GlcNAc(b1-2)Man(a1-6)[Gal(b1-4)GlcNAc(b1-2)Man(a1-3)]Man(b1-4)GlcNAc(b1-4)GlcNAc
# Summary of the method: as §1
# [29] = molecular target: Neu5Ac(a2-6)Gal(b1-4)GlcNAc(b1-3)Gal(b1-4)GlcNAc(b1-3)Gal(b1-4)GlcNAc(b1-2)Man(a1-3)[Neu5Ac(a2-6)Gal(b1-4)GlcNAc(b1-3)Gal(b1-4)GlcNAc(b1-3)Gal(b1-4)GlcNAc(b1-2)Man(a1-6)]GalNAc
# Summary of the method: as §1
# [30] = molecular target: Neu5Ac(a2-6)Gal(b1-4)GlcNAc(b1-6)[Gal(b1-3)GlcNAc(b1-3)]Gal(b1-4)Glc
# Summary of the method: as §1
# [31] = molecular target: Neu5Ac(b2-6)Gal(b1-4)GlcNAc
# Summary of the method: as §1
# [32] = molecular target: Neu5Gc(a2-3)Gal(b1-3)GlcNAc
# Summary of the method: as §1
# Neu5Gc(a2-3)Gal(b1-4)Glc = molecular target: Neu5Gc(a2-3)Gal(b1-4)Glc
# Summary of the method: as §1
# [33] = molecular target: Neu5Gc(a2-8)Neu5Ac(a2-3)Gal(b1-4)GlcNAc
# Summary of the method: as §1
# [34] = molecular target: Neu5Gc(a2-8)Neu5Gc(a2-3)Gal(b1-4)GlcNAc(b1-3)Gal(b1-4)GlcNAc
# Summary of the method: as §1
binder,measurement,setting,value
B1,glycan array binding signal (z-score),[1],9.47
same,glycan array binding signal (z-score),[2],3.96
same,glycan array binding signal (z-score),[3],-0.063
same,glycan array binding signal (z-score),[4],-0.388
same,glycan array binding signal (z-score),[5],-0.74
same,glycan array binding signal (z-score),[6],0.349
same,glycan array binding signal (z-score),Gal(a1-3)Gal(b1-3)GlcNAc,3
same,glycan array binding signal (z-score),[7],6.06
same,glycan array binding signal (z-score),[8],-0.939
same,glycan array binding signal (z-score),[9],-0.411
same,glycan array binding signal (z-score),[10],0.433
same,glycan array binding signal (z-score),[11],-0.864
same,glycan array binding signal (z-score),[12],-0.993
same,glycan array binding signal (z-score),[13],3.5
same,glycan array binding signal (z-score),[14],-0.472
same,glycan array binding signal (z-score),[15],-0.464
same,glycan array binding signal (z-score),[16],-0.166
same,glycan array binding signal (z-score),Gal3S(b1-4)Glc6S,3.71
same,glycan array binding signal (z-score),[17],1.03
same,glycan array binding signal (z-score),Gal3S6S(b1-4)GlcNAc6S,4.08
same,glycan array binding signal (z-score),Gal6P(b1-4)GlcNAc,3.62
same,glycan array binding signal (z-score),Gal6S(b1-3)GlcNAc6S,3.2
same,glycan array binding signal (z-score),[18],0.28
same,glycan array binding signal (z-score),GalNAc(b1-4)Gal(b1-4)Glc,1.12
same,glycan array binding signal (z-score),[19],-0.598
same,glycan array binding signal (z-score),[20],-0.749
same,glycan array binding signal (z-score),[21],-0.215
same,glycan array binding signal (z-score),Neu5Ac(a2-3)Gal,0.604
same,glycan array binding signal (z-score),[22],3.51
same,glycan array binding signal (z-score),[23],-0.711
same,glycan array binding signal (z-score),[24],0.837
same,glycan array binding signal (z-score),[25],0.844
same,glycan array binding signal (z-score),[26],-0.342
same,glycan array binding signal (z-score),[27],-0.833
same,glycan array binding signal (z-score),[28],-0.707
same,glycan array binding signal (z-score),[29],4.45
same,glycan array binding signal (z-score),[30],-0.654
same,glycan array binding signal (z-score),[31],0.023
same,glycan array binding signal (z-score),[32],-0.366
same,glycan array binding signal (z-score),Neu5Gc(a2-3)Gal(b1-4)Glc,-0.112
same,glycan array binding signal (z-score),[33],-0.442
same,glycan array binding signal (z-score),[34],-0.34
